# Most compounds without a hit are left out; they make up all but 21% or so of the library.
# HCV inhibitor = inhibitors of hepatitis C virus infection | Huh7.5.1 HCVcc-Cre infection, luciferase reporter, 44 h | Potency, µM (series often up to 41.8 µM), inactives show at the highest dose activity change, negative = inhibition, hits mostly inhibitors | 3.4% of 340,000 active | AID 651820; also: potency is read from the fitted curve at half-maximal effect; % is scaled to controls: 0 for no effect and ±100 for the full control effect
#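 1,000 cells/well; 4 h culture; + compound; + HCVcc-Cre (~0.5 moi); 44 h; luciferase substrate, RT 15 min; read 15 sec.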
# Cycloheximide cs = affects cycloheximide protein synthesis inhibition readout, counter-screen; cell reporter, cycloheximide protein synthesis inhibition counterscreen; max response, %; 12% of 300,000 active; AID 2314; in the data active = max response mostly above about 13%, no sharp cut-off; inactive = mostly below about 14%; also: read at 38.3 µM for the half of the compounds with a filed dose; 0% is about no effect
# Shiga inhibitor = Shiga toxin inhibition | 9.2% of 290,000 active | Vero cells, Shiga toxin protein synthesis inhibition reporter | inhibition, % at 38.7 µM; in the data active = inhibition mostly above about 28%, no sharp cut-off; inactive = mostly below about 43%; also: 0% is about no effect
# HCMV antiviral = blocks human cytomegalovirus replication | HFF cells, HCMV-luciferase reporter, 72 h; active compounds read low | activity change, negative = inhibition, % at 57.5 µM | 4.5% of 410,000 active | AID 1259415; in the data active = activity change below about -60%; inconclusive = no clear call, values can overlap the other calls; inactive = above about -39%; also: % is scaled to controls: 0 for no effect and ±100 for the full control effect
#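 Inhibition of viral replication was scored as loss of reporter luminescence in HFFs infected with HCMV-luciferase (MOI 1 PFU/cell) for 72 h; compounds tested at 2 doses, normalized to buffer and Salinomycin controls.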
# Pf growth 48h = P. falciparum growth inhibition at 48 hours (one generation). 5.9% of 310,000 active. AID 504832. P. falciparum luciferase growth in erythrocytes, 48 h. Potency, µM (highest dose often 28.7 µM), for the others: top-dose activity change, negative = inhibition, most hits filed as inhibitors; also: potency is read from the fitted curve at half-maximal effect; % is scaled to controls: 0 for no effect and ±100 for the full control effect
#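 Luciferase-expressing P. falciparum in infected erythrocytes (2% hematocrit, 0.1% parasitemia final) in RPMI 1640/0.5% Albumax were exposed to compound for 48 hours at 37 C, 5% CO2; growth read as luminescence.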
# Pf growth 96h = P. falciparum growth inhibition at 96 hours. P. falciparum luciferase reporter growth, 96 h. Potency, µM (titrated, usually from 28.7 µM), inactives show at the highest dose activity change, negative = inhibition, actives largely listed as inhibitors. AID 504834. 6.9% of 320,000 active; also: potency is read from the fitted curve at half-maximal effect; % is scaled to controls: 0 for no effect and ±100 for the full control effect
#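 P. falciparum expressing integrated firefly luciferase, in erythrocytes at 2% hematocrit, 0.05% parasitemia, incubated with compounds 96 h at 37 C, 5% CO2. Growth inhibition read as loss of luminescence; two-generation exposure targets delayed-death apicoplast inhibitors.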
# Numbers without * were called inactive; i = inactive; ? = inconclusive; nt = no result shown; [ ] = dose if it differs, or a comment. Unless noted, calls follow the shape of the dose curve; as a rule, active = well fitted inhibition curve with a large enough effect; inconclusive = small, poorly fitted or top-dose-only effect, or another doubt; inactive = no such curve, though single readings can be large or run the other way.
SMILES,HCV inhibitor,Cycloheximide cs,Shiga inhibitor,HCMV antiviral,Pf growth 48h,Pf growth 96h
COc1ccc(-c2[nH]ncc2/C=C(/C#N)C(=O)NC2CCCCCC2)cc1,22µM*,-2,-28,?,?,?
CCC(=O)C1CCCN(C(=O)CCc2nnc(C3(c4ccc(Cl)cc4)CCC3)o2)C1 (stereo not given),-11%,57*,80*,38,3%,36%
O=C(Nc1cccc(S(=O)(=O)N2CCCCC2)c1)c1ccc2ncsc2c1,7.9µM*,86*,89*,-9,12%,-4%
Cc1ccc2[nH]c(=O)c(CN(CCCO)S(=O)(=O)c3c(C)ccc4nsnc34)cc2c1,4%,-1,12,59,0%,5.9µM*
CCN(C(=O)Cn1c(=O)oc2cc(S(=O)(=O)N3CCCCCC3)ccc21)c1cccc(C)c1,nt,nt,nt,-11,nt,nt
COc1ccc(C(=O)Nc2ccc3nc(C)c(C)nc3c2)cc1,?,39*,129*,25,-10%[0.00184 µM],1%
Fc1cccc(CSc2ccc(-c3ccco3)nn2)c1,-22%,67*,79*,11,185%,129%
C[C@@H](O)[C@H]1C(=O)N2C(C(=O)O)=C(S[C@@H]3CN[C@H](C(=O)N(C)C)C3)[C@H](C)[C@H]12,nt,nt,nt,nt,-4%,1%
CCc1cccc2cc(C(O)CNC(C)(C)C)oc12 (stereo not given),nt,-2,-6,nt,nt,nt
Cc1ccc(-c2noc(CN3C(C)CCCC3C)n2)cc1 (stereo not given),12%,22*,-1,-5,?,?
Cc1ccc(CCNC(=O)c2cc(-c3ccccc3)n[nH]2)cc1,nt,nt,nt,-18,nt,nt
O=C(N/N=C/c1ccc([N+](=O)[O-])o1)c1cc2c(ccc3ccccc32)o1,?,5,17,-72*,?,?
Cc1ccc2c(c1)C1CN(C)CCC1N2C(=O)COc1ccccc1F (stereo not given),3%,-1,-4,-8,?,12µM*
Cn1nc(C(F)(F)F)c(/C=N/OC(=O)c2ccccc2Cl)c1SCc1ccccc1Cl,?,2,-5,?,13µM*,?
CCCCCn1c2nc3ccccc3nc2c2c(=O)n(CC(C)C)cnc21,23%,-4,-20,nt,nt,2.9µM*
COc1ccc(/C=N/NC(=S)SC)cc1OC,18%,18*,22,-7,-29%,?
CN1/C(=C\C(=O)C[n+]2cccc(C(N)=O)c2)C(C)(C)c2ccccc21,7%,4,-5,-33,?,?
Cc1ccc(C(=O)Nc2ccc(S(=O)(=O)Nc3onc(C)c3C)cc2)cc1,nt,nt,nt,-5,nt,nt
CCS(=O)(=O)N1CCC(C(=O)NCCCN2CCC(Cc3ccccc3)CC2)CC1,0%,-5,14,4,-2%,9.3µM*
O=C(CCCCCN1C(=O)C2C3C=CC(C3)C2C1=O)Nc1nccs1 (stereo not given),2%,-5,18,19,nt,2.3µM*
Cc1cccc(CCNC(=O)c2cc(=O)[nH]c3ccc(Br)cc23)c1,-11%,-4,13,nt,18%,10µM*
Cc1ccc2nc(NC(=O)c3ccc(S(=O)(=O)N4CCC(C)CC4)cc3)sc2c1,nt,nt,nt,-3,nt,nt
CN1C(=O)/C(=C/c2ccc3c(c2)OCO3)N=C1c1ccccc1,-2%,-5,-8,-101*,12%,52%
O=C(NCCS(=O)(=O)N1CCN(c2ccccc2)CC1)C1CC1,1%[8.37 µM],nt,nt,-17,3%,-9%
C/C(=N\NC(=O)c1cccc(C)c1)c1ccc(N2CCOCC2)cc1,?,23,24,118,34%,nt
SMILES,HCV inhibitor,Cycloheximide cs,Shiga inhibitor,HCMV antiviral,Pf growth 48h,Pf growth 96h
N#CCCN1CCCc2cc(N=Nc3ccc(C(F)(F)F)cc3)ccc21,?,43*,61*,14,2%,-25%
CSc1nnc(N2C(=O)C(O)=C(C(=O)c3ccc(C)o3)C2c2ccc(C)cc2)s1 (stereo not given),?,35*,95*,0,141%,143%
CCc1ccccc1NC(=O)CNCC(=O)Nc1ccccc1CC,19%,-1,-14,-36,nt,-2%
CN(C(=S)Oc1ccc(C(=O)Nc2ccccc2)cc1)c1ccccc1,?,8,15,-67*,?,19%
COc1ccc(-c2csc(N3CCN(C(=O)c4ccccc4)CC3)n2)cc1,10%,-2,13,-17,-25%,?
CCN1CCN(c2ccc(S(=O)(=O)N3CCCCC3)cc2NC(=O)COc2ccc(Cl)c(C)c2)CC1,11µM*,1,-4,17,4.7µM*,?
CSCC[C@@H](C(=O)NCc1cccs1)N1Cc2ccccc2C1=O,0%,-5,-22,-6,nt,8.3µM*
CCOC(=O)C(Cc1ccccc1)NC(=O)CCc1c(C)nc2ncnn2c1C (stereo not given),9%,-2,-8,-5,2%,22%
COc1ccc(-c2onc(C)c2C)cc1S(=O)(=O)N1c2ccccc2CC1C (stereo not given),nt,nt,nt,42,nt,nt
Cc1cc(C)c2nc(NNC(=O)c3ccc(S(=O)(=O)N4CCCC(C)C4)cc3)sc2c1 (stereo not given),7.9µM*,-4,-11,-98*,?,2.3µM*
COc1ccc(-c2[nH]c(-c3cc(OC)c4c(c3)OCO4)nc2-c2ccccc2)cc1,?,0,17,-71*,4.1µM*,?
CC1(OC(=O)C2CCCC2)C(=O)C=C2C=C(c3ccsc3)N(CCCCO)C=C2C1=O (stereo not given),0%,-7,-7,?,?,?
O=C1CN(S(=O)(=O)c2ccc3c(c2)OCCO3)CCN1S(=O)(=O)c1c(F)cccc1F,nt,-8,-8,nt,nt,nt
O=S(=O)(CCNC1CC1)NC1CCCCC1,21%,nt,nt,-7,nt,nt
Cc1cccc(NC(=O)CCCn2c(=S)[nH]c3ccccc3c2=O)c1,-14%,-4,-25,3,?,?
Cc1cc(C)c(OCC(=O)Nc2ccc(S(=O)(=O)N3CCCC3)cc2)c(C)c1,-24%,nt,nt,-12,?,?
COc1ccc(NC(=O)NC(C)c2c(-n3cccc3)sc3c2CCN(C)C3)c(OC)c1 (stereo not given),nt,nt,nt,8,nt,nt
O=C(Cc1ccc2c(c1)OCCO2)N/N=C/c1ccco1,8%,nt,nt,-32,35%,0%
COc1ccc2nc(N3CCN(C(=O)CS(=O)(=O)c4ccc(C)cc4)CC3)sc2c1,nt,nt,nt,-64*,nt,nt
COc1cc(C(=O)NCCCNc2nc3cc(C)c(C)cc3cc2C#N)cc(OC)c1OC,?,10,38,122,?,121%
CC(C)c1ccc(NC(=O)[C@H](Cc2c[nH]c3ccccc23)NC(=O)[C@@H]2Cc3ccccc3CN2)cc1,4.5µM*,24*,27,nt,?,?
COC(=O)c1ccc(NC(=O)COc2ccc(C3C(C#N)=C(N)Oc4c3ccc3ccccc43)cc2OC)cc1 (stereo not given),?,8,4,17,?,?
c1csc(-c2ccn[nH]2)c1,24%,13*,72,2,19%,44%
